# Results: PubChem BioAssay (Tox21)
# Inconclusive results are not listed. Activity calls are given as the source filed them. Unless noted, calls follow the shape of the full dose curve.
# Tested on: not listed separately
# Assay: qHTS assay to identify small molecule antagonists of the thyroid receptor (TR) signaling pathway (AID 743065; active = well fitted inhibition curve with a large enough effect in the repeat runs; also: nearly all actives have a fitted effect of over 55% in size; also: potency is read from the fitted curve at half-maximal effect)
# Conditions: GH3.TRE-Luc, T3-stimulated luciferase inhibition, 23.5 h; series mostly up to 70.3 µM; activity, negative = inhibition: at the top concentration
# Summary of the method: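 GH3.TRE-Luc rat pituitary cells (two TREs driving luciferase) were dosed with compound, then stimulated with 1 nM T3 (final) for 23.5 h at 37 C. ONE-Glo luminescence was the read-out, with CellTiter-Fluor fluorescence as the cytotoxicity counter-screen.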
# % is scaled to controls: 0 for no effect and ±100 for the full control effect.
Compound,"activity, negative = inhibition",Potency
CC(=O)c1ccc2c(c1)[C@H](NC(=O)c1ccc(F)cc1)[C@@H](O)C(C)(C)O2,-19% (inactive),–
COc1ccc(C(C)=O)cc1,10.5% [at 95 µM] (inactive),–
CCCCCCCC/C=C\CCCCCCCC(N)=O,83.6% (inactive),–
CC1(C)CCC(C)(C)c2cc(NC(=O)c3ccc(C(=O)O)cc3)ccc21,–,21.1 µM (active)
CC1CCc2cc(F)cc3c(=O)c(C(=O)O)cn1c23 (stereo unspecified),-3.89% (inactive),–

# Tested on: thyroid hormone receptor (rat, GH3 cells)
# Assay: qHTS assay to identify small molecule agonists of the thyroid receptor (TR) signaling pathway (AID 743066)
# Conditions: GH3.TRE-Luc cells, TR agonist luciferase, 24 h; series mostly up to 83.9 µM; activation: at the top concentration
row,Compound,activation
1,O=C1[C@H](CC[C@H](O)c2ccc(F)cc2)[C@@H](c2ccc(O)cc2)N1c1ccc(F)cc1,-3.77% (inactive)
2,CC(=O)c1ccc2c(c1)[C@H](NC(=O)c1ccc(F)cc1)[C@@H](O)C(C)(C)O2,-1.86% (inactive)
3,CCOc1ccc2[nH]cc(C(=O)NCc3ccccc3)c(=O)c2n1,-4.01% (inactive)
4,Oc1ccc(Sc2ccc(O)cc2)cc1,-0.599% (inactive)
5,N#Cc1cc2ccccc2c2ccccc12,-1.62% [at 95.2 µM] (inactive)
6,CN1CCC(OC(c2ccccc2)c2ccccc2)CC1,-4.74% [at 39.4 µM] (inactive)
7,O=C(Cl)c1c(Cl)cccc1Cl,0.497% [at 95.2 µM] (inactive)
8,COc1ccc(C(C)=O)cc1,-0.522% [at 95.2 µM] (inactive)
9,CCCCCCCC/C=C\CCCCCCCC(N)=O,2.35% (inactive)
10,O=C1CCCCCO1,3.66% [at 95.2 µM] (inactive)
11,CCCCC(CC)COCCCN (stereo unspecified),-5.3% (inactive)
12,C=CC(C)(CCC=C(C)C)OC(=O)c1ccccc1 (stereo unspecified),-3.43% (inactive)
13,COC(Cc1ccccc1)OC,-0.612% (inactive)
14,O=[N+]([O-])c1cc[n+]([O-])cc1,-1.73% (inactive)
15,Oc1ccc(O)c2c(O)cccc12,-3.39% (inactive)
16,CC1(C)CCC(C)(C)c2cc(NC(=O)c3ccc(C(=O)O)cc3)ccc21,-6.54% (inactive)
17,CC(=O)c1c(C)c([N+](=O)[O-])c(C(C)(C)C)c([N+](=O)[O-])c1C,-7.87% (inactive)
18,CC1CCc2cc(F)cc3c(=O)c(C(=O)O)cn1c23 (stereo unspecified),-1.19% (inactive)
19,CCCC(=O)OCC,0.249% (inactive)
20,Cc1cc(CC(=O)O)c(C)n1-c1ccc(Cl)cc1,-1.79% (inactive)
21,COc1ccc2[nH]c(S(=O)Cc3ncc(C)c(OC)c3C)nc2n1 (stereo unspecified),-0.486% (inactive)
22,CC(C)(C)c1ccc(S)cc1,0.921% (inactive)
23,CCN(CC)CCOc1ccc2c(c1)C(=O)c1cc(OCCN(CC)CC)ccc1-2,-1.21% (inactive)
24,CC(C)(C)c1cc(CO)cc(C(C)(C)C)c1O,-5.72% [at 95.2 µM] (inactive)
25,CC(C)CC=O,-3.54% (inactive)
26,COc1cc(C(C)(C)C)c(O)c(C(C)(C)C)c1,-4.94% (inactive)
27,O=S(=O)(O)c1ccc(O)c2ncccc12,0% (inactive)

# Molecular target: Estrogen receptor (Homo sapiens) (UniProt P03372)
# Sequence (P03372 whole entry, looked up): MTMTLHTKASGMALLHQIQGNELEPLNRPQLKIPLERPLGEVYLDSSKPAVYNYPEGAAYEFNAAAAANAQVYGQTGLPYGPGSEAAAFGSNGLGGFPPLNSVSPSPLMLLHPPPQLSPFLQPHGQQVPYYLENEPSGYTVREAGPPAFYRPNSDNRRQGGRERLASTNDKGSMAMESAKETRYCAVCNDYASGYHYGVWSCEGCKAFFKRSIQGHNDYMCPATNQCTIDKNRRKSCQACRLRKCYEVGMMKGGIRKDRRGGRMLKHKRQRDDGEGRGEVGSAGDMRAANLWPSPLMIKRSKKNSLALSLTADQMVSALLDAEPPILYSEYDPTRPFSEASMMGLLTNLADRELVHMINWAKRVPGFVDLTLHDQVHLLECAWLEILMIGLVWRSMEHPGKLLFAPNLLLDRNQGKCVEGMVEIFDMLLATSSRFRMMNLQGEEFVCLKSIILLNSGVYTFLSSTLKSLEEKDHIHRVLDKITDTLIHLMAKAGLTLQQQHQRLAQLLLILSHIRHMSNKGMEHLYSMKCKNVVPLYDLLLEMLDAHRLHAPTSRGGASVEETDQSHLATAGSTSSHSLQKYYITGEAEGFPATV
# Assay: qHTS assay to identify small molecule antagonists of the estrogen receptor alpha (ER-alpha) signaling pathway (AID 743069; active = well fitted curve in the direction sought with a large enough effect in the signal ratio in the repeat runs, not every such curve was filed as active; the % refers to the signal ratio)
# Conditions: HEK293 ER-alpha-UAS-bla, beta-lactamase ratio, antagonist mode; series mostly up to 69.4 µM; activity, negative = inhibition: at the top concentration
# Summary of the method: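 HEK293 ER-alpha-UAS-bla GripTite cells, held overnight in 2% charcoal-stripped FBS, 5,000 cells/well, preincubated 4 h, then compound plus 17beta-estradiol for 18 h at 37C. Beta-lactamase read by LiveBLAzer B/G FRET substrate, 2 h at room temperature.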
row,Compound,"activity, negative = inhibition"
1,O=C1[C@H](CC[C@H](O)c2ccc(F)cc2)[C@@H](c2ccc(O)cc2)N1c1ccc(F)cc1,8.41% (inactive)
2,CCOc1ccc2[nH]cc(C(=O)NCc3ccccc3)c(=O)c2n1,13.4% (inactive)
3,CCN(CC)C(C)CN1c2ccccc2Sc2ccccc21 (stereo unspecified),-10% [at 32.6 µM] (inactive)
4,CN1CCC(OC(c2ccccc2)c2ccccc2)CC1,-12% [at 32.6 µM] (inactive)
5,O=C(Cl)c1c(Cl)cccc1Cl,10.4% [at 79.1 µM] (inactive)
6,CNCC[C@@H](Oc1ccccc1C)c1ccccc1,-11.8% (inactive)
7,O=C1CCCCCO1,5.04% [at 79.1 µM] (inactive)
8,CCCCC(CC)COCCCN (stereo unspecified),-29.1% (inactive)
9,Oc1ccc(O)c2c(O)cccc12,-10.3% (inactive)
10,CC(=O)O[C@H]1C[C@@H]2CC[C@@H]3[C@H](CC[C@@]4(C)[C@H]3C[C@H]([N+]3(C)CCCCC3)[C@@H]4OC(C)=O)[C@@]2(C)C[C@@H]1N1CCCCC1,-4.43% (inactive)
11,CN(C)CC[C@@H](c1ccc(Br)cc1)c1ccccn1,-8.42% (inactive)
12,CCN1CCC[C@H]1CNC(=O)c1c(OC)ccc(Br)c1OC,8.09% (inactive)
13,CCCC(=O)OCC,10.2% (inactive)
14,COc1ccc2[nH]c(S(=O)Cc3ncc(C)c(OC)c3C)nc2n1 (stereo unspecified),-12% (inactive)
15,CC(C)CC=O,13.7% (inactive)
16,O=S(=O)(O)c1ccc(O)c2ncccc12,15% (inactive)

# Tested on: not listed separately
# Assay: qHTS assay to identify small molecule antagonists of the estrogen receptor alpha (ER-alpha) signaling pathway - cell viability counter screen (AID 743074);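 also: HEK293 cells carrying ER-alpha-UAS-bla reporter stimulated with 17beta-estradiol; nearly all actives have a fitted effect of over 45% in size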
# Conditions: ERalpha-bla HEK293 viability, CellTiter-Glo luminescence, 18 h; series mostly up to 69.4 µM; activity, negative = cytotoxicity: at the top concentration
row,Compound,"activity, negative = cytotoxicity"
1,O=C1[C@H](CC[C@H](O)c2ccc(F)cc2)[C@@H](c2ccc(O)cc2)N1c1ccc(F)cc1,-18.6% (inactive)
2,CC(=O)c1ccc2c(c1)[C@H](NC(=O)c1ccc(F)cc1)[C@@H](O)C(C)(C)O2,13.5% (inactive)
3,CCOc1ccc2[nH]cc(C(=O)NCc3ccccc3)c(=O)c2n1,-11.6% (inactive)
4,Oc1ccc(Sc2ccc(O)cc2)cc1,15.1% (inactive)
5,N#Cc1cc2ccccc2c2ccccc12,-24.6% [at 79.1 µM] (inactive)
6,CCN(CC)C(C)CN1c2ccccc2Sc2ccccc21 (stereo unspecified),-21.1% [at 32.6 µM] (inactive)
7,Cc1ccc2c(ccc3ccccc32)c1,-25.8% [at 79.1 µM] (inactive)
8,CC(Cc1cccc(C(F)(F)F)c1)NCCOC(=O)c1ccccc1 (stereo unspecified),-25.7% (inactive)
9,CN1CCC(OC(c2ccccc2)c2ccccc2)CC1,-18.4% [at 32.6 µM] (inactive)
10,O=C(Cl)c1c(Cl)cccc1Cl,9.2% [at 79.1 µM] (inactive)
11,CNCC[C@@H](Oc1ccccc1C)c1ccccc1,-20.6% (inactive)
12,CCCCCCCC/C=C\CCCCCCCC(N)=O,6.08% (inactive)
13,O=C1CCCCCO1,7.21% [at 79.1 µM] (inactive)
14,CCCCC(CC)COCCCN (stereo unspecified),-17.6% (inactive)
15,C=CC(C)(CCC=C(C)C)OC(=O)c1ccccc1 (stereo unspecified),-8.84% (inactive)
16,COC(Cc1ccccc1)OC,-9.91% (inactive)
17,O=[N+]([O-])c1cc[n+]([O-])cc1,6.71% (inactive)

row,Compound,"activity, negative = cytotoxicity"
1,Oc1ccc(O)c2c(O)cccc12,-13.6% (inactive)
2,CC1(C)CCC(C)(C)c2cc(NC(=O)c3ccc(C(=O)O)cc3)ccc21,13.7% (inactive)
3,CC(=O)c1c(C)c([N+](=O)[O-])c(C(C)(C)C)c([N+](=O)[O-])c1C,-15% (inactive)
4,CC1CCc2cc(F)cc3c(=O)c(C(=O)O)cn1c23 (stereo unspecified),14.2% (inactive)
5,CC(=O)O[C@H]1C[C@@H]2CC[C@@H]3[C@H](CC[C@@]4(C)[C@H]3C[C@H]([N+]3(C)CCCCC3)[C@@H]4OC(C)=O)[C@@]2(C)C[C@@H]1N1CCCCC1,20% (inactive)
6,CN(C)CC[C@@H](c1ccc(Br)cc1)c1ccccn1,-15.8% (inactive)
7,CC(C)NCC(O)c1cc(O)cc(O)c1 (stereo unspecified),4.69% (inactive)
8,CCN1CCC[C@H]1CNC(=O)c1c(OC)ccc(Br)c1OC,-17.5% (inactive)
9,CCCC(=O)OCC,-5.6% (inactive)
10,Cc1cc(CC(=O)O)c(C)n1-c1ccc(Cl)cc1,24% (inactive)
11,COc1ccc2[nH]c(S(=O)Cc3ncc(C)c(OC)c3C)nc2n1 (stereo unspecified),8.76% (inactive)
12,CC(C)(C)c1ccc(S)cc1,14.9% (inactive)
13,CCN(CC)CCOc1ccc2c(c1)C(=O)c1cc(OCCN(CC)CC)ccc1-2,4.25% (inactive)
14,CC(C)CC=O,13.7% (inactive)
15,COc1cc(C(C)(C)C)c(O)c(C(C)(C)C)c1,20.8% (inactive)
16,O=S(=O)(O)c1ccc(O)c2ncccc12,-23.7% (inactive)
